# Only a selection was taken, and hits are over-represented in it overall.
# HIV RNase H inh-1: inhibitors of HIV-1 reverse transcriptase RNase H; P04585; RT-RNase H RNA/DNA duplex cleavage, fluorescence; inhibition, % at 10 µM; actives 1.9% (n = 65,000); in the data active = inhibition above about 50%
# HIV RNase H inh-2: confirmation of HIV-1 reverse transcriptase RNase H inhibitors; shares compounds with HIV RNase H inh-1; inhibition, % at 10 µM; actives 39% (n = 1,000); Recombinant RT RNase H, fluorescent RNA/DNA duplex cleavage; in the data active = inhibition above about 48%; inconclusive = no clear call, values can overlap the other calls
# Hits are given with their value; 0 = inactive; ? = inconclusive.
SMILES,HIV RNase H inh-1,others
O=c1c2ccccc2sn1-c1ccc(S(=O)(=O)N2CCCC2)cc1,79.4,HIV RNase H inh-2=0
CCOC(=O)N1CCC(n2c(SCC(=O)NCc3ccco3)nc3ccsc3c2=O)CC1,0,
Cc1c(NC(=O)c2ccc(Br)o2)c(=O)n(-c2ccccc2)n1C,0,
COc1ccc(-c2cc(C(=O)Nc3ccccc3SC)no2)cc1OC,91.2,HIV RNase H inh-2=0
CC1(C)Cc2c(C#N)c(SCCC#N)nc(N3CCOCC3)c2CS1,0,
Cc1cc(C(=O)Nc2sc3c(c2C#N)CCC3)no1,0,
COc1cccc(-c2cc(C(=O)Nc3ccccc3SC)no2)c1,0,
CCCSc1nc2c(cnn2-c2ccc(Cl)cc2)c(=O)[nH]1,55.8,HIV RNase H inh-2=66.5
O=C(O)C1Sc2[nH]c(=O)sc2C2c3cc(Cl)ccc3OC(=O)C12 (stereo unspecified),71.9,HIV RNase H inh-2=0
Cc1ccc(/C=c2/sc3nnc(-c4ccccc4Cl)n3c2=O)o1,0,
CC(=O)Nc1sc2c(c1C#N)CCCCC2,0,
CC1c2nc3ccccc3n2C(CC(=O)NCc2ccccn2)C(=O)N1Cc1ccccc1 (stereo unspecified),0,
CCCCCCNS(=O)(=O)c1nc2nc(C)cc(C)n2n1,0,
CNc1cccccc1=S,0,
CC(C)c1ccc2oc(-c3ccc(N)cc3)nc2c1,0,
CCOC(=O)N(c1ccccc1)P1(=S)OCC(C)O1 (stereo unspecified),0,
Cn1c(=O)c2c(nc(SCC(=O)NC3CCCCC3)n2C)n(C)c1=O,0,
CCCc1nnc(NC(=O)CCN2C(=O)c3ccccc3C2=O)s1,0,
COC(=O)C1Sc2[nH]c(=O)sc2C2c3ccccc3OC(=O)C12 (stereo unspecified),0,
c1ccc(Cn2nnnc2C(c2cccnc2)N2CCN(c3ccccc3)CC2)cc1 (stereo unspecified),0,
CCC(C)c1ccc2oc(-c3ccc(NC(=O)c4ncn[nH]4)cc3)nc2c1 (stereo unspecified),64.3,HIV RNase H inh-2=71.0
COc1cc2c(cc1OC)CN(Cc1ccc(OC)c(C)c1OC)CC2,0,
Cc1nc2ccccc2c(=O)n1NC(=O)COc1ccccc1,0,
COC(=O)N(c1ccccc1)P1(=S)OCCO1,90.2,HIV RNase H inh-2=53.8
CCC(C)c1ccc(O)c(NC(=O)c2ncn[nH]2)c1 (stereo unspecified),0,
SMILES,HIV RNase H inh-1,others
COc1ccc(-c2cc(C(=O)NCCc3ccccc3)no2)cc1OC,0,
COc1ccc(-c2cc(C(=O)Nc3cnn(Cc4ccccc4C)c3)no2)cc1OC,86.5,HIV RNase H inh-2=0
Cc1cc(C)nc(SCC(=O)O)n1,0,
COC(=O)c1cc(CSc2nnc(NC3CCCCC3)s2)oc1C,0,
COc1ccc(Nc2ncnc3c2cnn3-c2cccc(C)c2)cc1OC,0,
COc1ccc2[nH]c(=O)c(CN(CCO)S(=O)(=O)c3ccc4c(c3)OCCO4)cc2c1,0,
Cn1c2ccccc2c2cnn(CC(=O)O)c(=O)c21,0,
Cc1cc(C)n2nc(NCc3cccc(Br)c3)nc2n1,0,
COc1ccc(N2C(=O)C3CCCN3C2c2ccccc2Cl)cc1 (stereo unspecified),0,
CC(=O)N(Cc1cc(=O)[nH]c2ccccc12)c1cccc(C)c1,81.7,HIV RNase H inh-2=67.1
O=C1CN(C(=O)c2ccc(Br)o2)C(c2ccc(F)cc2)c2cc(F)ccc2N1 (stereo unspecified),0,
CCC(c1nnnn1Cc1ccc(F)cc1)N(CCCO)Cc1cc2cc3c(cc2[nH]c1=O)OCO3 (stereo unspecified),0,
COc1ccc2[nH]cc(C(=O)CN3CCC(C)CC3)c2c1,0,
CCOC(=O)CSc1nc2cc(C(=O)NCc3ccco3)ccc2c(=O)n1-c1ccc(F)cc1,84.0,HIV RNase H inh-2=66.4
O=c1/c(=C/c2cccc3ccccc23)sc2ncnn12,96.0,HIV RNase H inh-2=0
O=C(O)CCc1ccc(-c2cccs2)o1,89.0,HIV RNase H inh-2=0
CCCn1c(=O)c2ccccc2n2c(SCc3cc(=O)n4ccsc4n3)nnc12,0,
COC(=O)c1ccc(CSc2nc3c(cnn3-c3ccccc3)c(=O)[nH]2)o1,0,
Cc1cc(NC(=O)CSc2nc(C(C)C)nc3sc(C)c(C)c23)no1,0,
COC(=O)c1ccc(CSc2nc3ccccc3c(=O)n2Cc2ccco2)o1,0,
CC1(C)NC(=O)N(CNc2cc(Cl)ccc2Cl)C1=O,0,
O=C(Nc1ccccc1)c1ccc(S(=O)(=O)N2CCCC2)cc1,0,
COc1nc(-c2ccccc2)ccc1-c1noc(-c2ccccc2F)n1,0,
COc1ccc(-c2cc(C(=O)Nc3cc(C)n(Cc4ccc(Cl)cc4)n3)no2)cc1OC,0,
CC1CCCC(C)N1c1nnc(NC(=O)Cn2c(=O)oc3ccccc32)s1 (stereo unspecified),0,
SMILES,HIV RNase H inh-1,others
Cc1ccc(-c2nnc(N3CCCCC3)c3ccccc23)cc1S(=O)(=O)N1CCN(C)CC1,0,
Nc1cccc2c1C(=O)N(c1ccccc1)C2=O,0,
CCC(C)NCC(=O)Nc1ccc(-c2nc3cc(NC(=O)CNC(C)CC)ccc3o2)cc1 (stereo unspecified),0,
CCCCCCSC1=C(C#N)C(c2ccc(O)cc2)CC(=O)N1 (stereo unspecified),0,
Cc1ccc2cc3cc(C(=O)N4CCN(C(=O)c5ccco5)CC4)sc3nc2c1,55.1,HIV RNase H inh-2=0
COC(=O)C1=C(N)OC2=C(C(=O)CC(C)(C)C2)C1c1ccoc1 (stereo unspecified),0,
CCc1nnc(NC(=O)CSc2nnc3ncccn23)s1,0,
CC(C)c1ccc(NC(=O)N2CCC(c3nc4ccccc4o3)CC2)cc1,0,
O=C(CN1C(=O)c2ccccc2C1=O)Nc1ccc(-c2nc3ccccc3o2)cc1,66.3,HIV RNase H inh-2=0
CCC(C)Sc1nc2c(cnn2-c2ccc(C)c(C)c2)c(=O)[nH]1 (stereo unspecified),0,
CS(=O)(=O)N1Cc2ccccc2CC1C(=O)Nc1ccccc1C(N)=O (stereo unspecified),0,
CCOC(=O)C1CSC(CC(=O)Nc2ccc(Cl)cc2)C(=O)N1 (stereo unspecified),0,
Cc1cc2oc(=O)cc(CN3CCCCC3C)c2c(C)c1Cl (stereo unspecified),0,
O=C(Cc1ccccc1)Nc1nnc(-c2cccs2)s1,0,
O=C(NC1CCCCCCC1)c1ccc2c(c1)N(Cc1ccc(F)cc1)C(=O)CS2=O (stereo unspecified),0,
CC(C)Cc1cc(C(=O)Nc2sc3c(c2C#N)CCCC3)no1,65.1,HIV RNase H inh-2=68.3
C=CCSc1nc2c(cnn2-c2ccc(C)c(C)c2)c(=O)[nH]1,58.0,HIV RNase H inh-2=59.0
CN(C)CCNC(=O)COc1cccc(Cl)c1,0,
COCCn1nnnc1C(c1ccc(O)c(OC)c1)N1CCc2ccccc2C1 (stereo unspecified),61.2,HIV RNase H inh-2=0
O=C(c1ccccc1CCc1ccccc1)N1CCN(c2ccccn2)CC1,0,
Cc1cccc(N2CCN(S(=O)(=O)c3ccc4c(c3)n(C)c(=O)c(=O)n4C)CC2C)c1 (stereo unspecified),56.8,HIV RNase H inh-2=?
CCOC(=O)Cc1csc(NC(=O)c2ccco2)n1,0,
Cc1cc(C)n(C(=O)c2cc3ccccc3c(=O)o2)n1,0,
Cn1c(=O)c(=O)n(C)c2cc(S(=O)(=O)N3CCOCC3)ccc21,0,
CC(=O)C(C(C)=O)c1c(Cl)c(O)c(O)c2c(C(=O)c3ccccc3)coc12,100.3,HIV RNase H inh-2=63.9
SMILES,HIV RNase H inh-1,others
CCCc1cc(=O)[nH]c(SC(CC)C(=O)Nc2ccccc2C#N)n1 (stereo unspecified),0,
Cc1ccc(S(=O)(=O)N[C@H](C(=O)N2CCC(C(=O)N3CCC[C@H]3C(=O)O)CC2)C(C)C)cc1,0,
CC(C)(C)OC(=O)NCCCCCc1nnc(SCC(=O)Nc2cccc(Cl)c2)o1,0,
Cc1cc(C)n(CCCNCC(O)c2ccccc2)n1 (stereo unspecified),0,
CN1CCN(Cc2c(O)ccc3occ(C(=O)c4ccccc4)c23)CC1,0,
Cc1ccc(SC(C)c2nc(-c3cccnc3)no2)cc1 (stereo unspecified),0,

# Bioassay records (PubChem)
